Inconclusive results are not listed. The source made the active and inactive calls. Calls follow the shape of the dose curve; as a rule, active = well fitted inhibition curve with a large enough effect; inconclusive = small, poorly fitted or top-dose-only effect; inactive = no such curve, though single readings can be large or run the other way.
Test: qHTS Assay for Lipid Storage Modulators: COS7 Assay against Probe and Analogs
Conditions: COS7 lipid droplet area, BODIPY imaging, 18 h; cells loaded with 400 µM oleic acid
Description: Storing lipids as a reservoir for energy or the anabolism of elementary metabolites is a common feature of probably all cells and is conserved from bacteria to humans. The universal cellular lipid storage organelle is the so-called lipid storage droplet (LD). Although ubiquitous, LDs share a simple structure composed of a hydrophobic core that harbors the storage lipids, which is shielded by a droplet-specific phospholipid monolayer to which proteins are attached. The current model of LD biogenesis involves an incorporation of the lipid core into the membrane leaflets of the endoplasmic reticulum (ER) followed by a subsequent budding-like maturation of a LD, which ultimately pinches off. Once released, LD volume can increase by localized lipogenesis or fusion of existing droplets. Storage lipids are re-mobilized enzymatically by lipase activity. Lipase regulation in the adipocyte is heavily studied and involves multiple components including catecholamine signaling, the LD-associated proteins Perilipin and comparative gene identification-58 (CGI-58) and at least two lipases named hormone sensitive lipase (HSL) and adipocyte triglyceride lipase (ATGL). LD regulation outside of the adipocyte is poorly understood and only few components are known. However, there is an urgent need to learn more about ectopic fat depots as mislocalized storage of lipids, for example in the liver or muscle, is an eminent health problem associated with insulin resistance or the metabolic syndrome. We developed a laser-scanning cytometer assay to enable 1,536-well screening and combined the results of the small molecules screen with an RNAi database based on lipid storage. In this assay we tested analogs of the probe against a mammalian cell line (COS7), to see if these small molecules could disrupt lipid storage. NIH Molecular Libraries Probe Production Centers Network [MLPCN] NIH Chemical Genomics Center [NCGC] MLPCN Grant: MH085686 Assay Submitter (PI): Mathias Beller, Max-Planck-Institut fur Biophysikalische Chemie
COS7 cells were obtained from ATCC (CRL-1651), 5500 cells/well were dispensed into Corning 96 well imaging plate (catalog # 3340), and cultured in 100 uL of 1:1 DMEM medium (PAA) contain 10% fetal bovine serum (FBS) for 24 hours at 37 degrees C, 95% humidity, and 5% CO2. The medium was exchanged for compound treatment. Compound treatment occurred in 150 microL serum reduced medium (5% FBS) and 0.2% DMSO in presence of 400 microM oleic acid for 17-18 h. Cells were then fixed (3.7 % formaldehyde in PBS, 5 min), permeabilized (0.1% Triton X100, 5 min) and washed three times with PBS. Lipid droplets (1:2000 BODIPY 493/503) and nuclei (1:1000 Hoechst 33342) were stained for 1h. Imaging was performed in a Zeiss Axiovert automatic microscope. Number of lipid droplet accumulated in […] cells were analyzed using visual examination of the microscopic images and additional quantification by image segmentation using Cell Profiler.

Potency, active:
CCOC(=O)C1CCN(C(=O)C(C)(C)NC(=O)Nc2ccccc2Cl)CC1 13.2 µM
O=C(NC1CCCc2c1cnn2-c1cccc(O)c1)c1ccccn1 (stereo not given) 4.18 µM
CCOc1ccc(CCNC(=O)c2cc3sccc3n2Cc2ccccc2)cc1OCC 0.935 µM
CCOc1ccc(CCNC(=O)c2cc3c(s2)CCC3)cc1OCC 11.8 µM
CCOc1ccc(CCNC(=O)c2cc3sccc3n2CCN2CCOCC2)cc1OCC 2.96 µM
CCOc1ccc(CCNC(=O)c2cc3sccc3n2CC=C(C)C)cc1OCC 2.35 µM
CCOc1ccc(CCNC(=O)c2ccnn2Cc2cccc(C)c2)cc1OCC 13.2 µM
CCOc1ccc(CCNC(=O)c2cc3sccc3n2Cc2ccc(Cl)c(F)c2)cc1OCC 0.296 µM
CCOc1ccc(CCNC(=O)c2cc3ccccc3n2Cc2cc(C)cc(C)n2)cc1OCC 1.48 µM
CCOc1ccc(CCN(C)C(=O)c2cc3sccc3n2Cc2ccccc2)cc1OCC 11.8 µM
CCOC(=O)C1CCN(C(=O)C(C)(C)NC(=O)Nc2cccc(OC)c2)CC1 16.6 µM
CC(NCc1ccc2c(c1)nc(NC(=O)c1ccc(-c3cn[nH]c3)s1)n2CC(C)(C)O)C(C)(C)C (stereo not given) 4.69 µM
O=C(NC1CCCc2c1cnn2-c1ccc(O)cc1)c1ccccn1 (stereo not given) 10.5 µM
CC1(C)CCC(c2ccc(Cl)cc2)=C(CN2CCN(c3ccc(C(=O)NS(=O)(=O)c4ccc(N[C@H](CCN5CCOCC5)CSc5ccccc5)c(S(=O)(=O)C(F)(F)F)c4)cc3)CC2)C1 3.72 µM
COc1ccc(-n2ncc3c2CCCC3NC(=O)c2ccccn2)cc1 (stereo not given) 4.69 µM
CCOc1ccc(CCNC(=O)c2cc3sccc3n2Cc2ccccn2)cc1OCC 1.48 µM

Max response, inactive:
CCOc1ccc(CCNC(=O)C2=C(C)OCCO2)cc1OCC 10.4%
CCOc1ccc(CCNC(=O)c2cnon2)cc1OCC 8.92%
O=C(NC1CCCc2c1cnn2-c1ccc(F)cc1F)c1cnon1 (stereo not given) 13.2%
O=C(O)c1cccc(-c2noc(-c3ccccc3F)n2)c1 -6.12%
CCOC(=O)C1CCN(C(=O)C(C)(C)NC(=O)Nc2cccc(C(=O)OC)c2)CC1 9.87%
O=C(Cc1ccccc1)NC1CCCc2c1cnn2-c1ccc(F)cc1F (stereo not given) 1.55%
CCOC(=O)C1CCN(C(=O)C(C)(C)NC(=O)Nc2ccc(CN3CCOCC3)cc2)CC1 -3.75%
CCOc1ccc(CCNC(=O)c2cccs2)cc1OCC -20.6%
Cc1cc2c(cc1C1(c3ccc(C(=O)O)cc3)CC1)C(C)(C)CCC2(C)C -1.19%
CC(C)(C)OC(=O)N1CCCCC1C(=O)NC1CCCc2c1cnn2-c1ccc(F)cc1F (stereo not given) 7.96%
O=C(Nc1cccc2c1cnn2-c1ccc(F)cc1)c1ccccn1 3.22%
O=C(NC1CCCc2c1cnn2-c1ccc(F)cc1F)c1ccncc1 (stereo not given) 1.34%
CCOc1ccc(CCNC(=O)CN(C)C)cc1OCC -3.2%
Cc1cccc(-c2ccc3ncnc(NCc4cccc(F)c4)c3c2)c1 -9.55%
O=C(NC1CCCc2c1cnn2-c1ccc(F)cc1F)c1cccs1 (stereo not given) -60.6%
O=C(Nc1cccc2nn(-c3ccc(F)cc3)cc12)c1ccccn1 9.12%
O=C(CCCCCCC(=O)Nc1ccccc1)NO -18.2%
CCOC(=O)C1CCN(C(=O)C(C)(C)NC(=O)Nc2cccc(-c3csc(C)n3)c2)CC1 3.3%
O=C(O)CCc1ccc(NCc2cccc(Oc3ccccc3)c2)cc1 -0.35%
O=C(NC1CCCc2c1cnn2-c1ccc(F)cc1F)c1ccn[nH]1 (stereo not given) -5.9%
CCOC(=O)C1CCN(C(=O)C(C)(C)NC(=O)Nc2ccc(F)c(F)c2)CC1 -20.8%
O=C(c1cc2sccc2n1Cc1ccccc1)N(CCc1ccc(O)c(O)c1)Cc1ccccc1 10.7%
COc1cc(Nc2ncc(F)c(Nc3ccc4c(n3)NC(=O)C(C)(C)O4)n2)cc(OC)c1OC -7.73%
O=C(NC1CCCc2c1cnn2-c1ccc(F)cc1F)c1cnccn1 (stereo not given) -14.9%

— PubChem BioAssay AID652283 (National Center for Advancing Translational Sciences (NCATS), 2013)
